# Mdm2-MdmX inh = human Mdm2/MdmX binding inhibition; AID 485346; O15151+Q00987; SaOS-2 split-luciferase Mdm2/MdmX complementation, luminescence; 3% of 330,000 active; inhibition, % at 8 µM;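 active means inhibition of at least 50% at 8 µM in the primary screen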
# Target sequence (O15151 whole entry, looked up): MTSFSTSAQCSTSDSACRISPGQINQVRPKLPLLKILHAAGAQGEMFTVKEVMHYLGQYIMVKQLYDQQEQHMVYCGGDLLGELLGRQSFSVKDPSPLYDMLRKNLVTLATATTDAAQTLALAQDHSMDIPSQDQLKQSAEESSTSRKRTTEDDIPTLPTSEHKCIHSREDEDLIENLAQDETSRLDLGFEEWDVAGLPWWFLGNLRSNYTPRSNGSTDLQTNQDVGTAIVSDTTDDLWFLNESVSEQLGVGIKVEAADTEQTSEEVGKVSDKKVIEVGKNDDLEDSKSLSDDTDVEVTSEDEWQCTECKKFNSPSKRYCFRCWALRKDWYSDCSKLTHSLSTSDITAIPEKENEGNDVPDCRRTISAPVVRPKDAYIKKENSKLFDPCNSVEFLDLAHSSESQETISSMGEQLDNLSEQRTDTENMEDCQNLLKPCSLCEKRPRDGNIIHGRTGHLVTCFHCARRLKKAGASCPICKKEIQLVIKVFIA
# Target sequence (Q00987 whole entry, looked up): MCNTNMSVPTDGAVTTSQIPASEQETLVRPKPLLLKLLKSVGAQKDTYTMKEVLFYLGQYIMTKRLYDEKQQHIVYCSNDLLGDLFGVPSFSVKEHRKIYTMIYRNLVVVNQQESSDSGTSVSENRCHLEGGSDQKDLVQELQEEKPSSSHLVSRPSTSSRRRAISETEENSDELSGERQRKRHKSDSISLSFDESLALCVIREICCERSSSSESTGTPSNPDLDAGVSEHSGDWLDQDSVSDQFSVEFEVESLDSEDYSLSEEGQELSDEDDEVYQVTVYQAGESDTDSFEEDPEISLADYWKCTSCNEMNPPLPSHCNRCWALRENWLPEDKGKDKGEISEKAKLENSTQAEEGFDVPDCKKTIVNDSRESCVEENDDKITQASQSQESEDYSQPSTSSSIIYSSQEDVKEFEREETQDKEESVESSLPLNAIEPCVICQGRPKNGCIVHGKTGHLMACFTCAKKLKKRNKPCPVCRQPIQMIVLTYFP
# KLF5 inhibitor = suppresses KLF5 promoter-driven expression | inhibition, % at 5 µM | DLD-1 KLF5 promoter-luciferase reporter, luminescence | 0.23% of 290,000 active;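 active means inhibition above a per-plate limit of that plate's mean compound inhibition plus 3 SD, cut at about 60% in these data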;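 further: 0% = DMSO wells and 100% = LY294002 at 200 µM; higher means less KLF5 promoter-driven luciferase light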
# aSyn 5UTR inh = 5' untranslated region of α-synuclein, MLPCN primary screen | alpha-synuclein 5'UTR reporter, inhibitor activity | inhibition, % (tested at 7.5 µM) | 0.82% of 300,000 active; in the data active means inhibition above about 60%; inconclusive means no clear call, values can overlap the other calls;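 further: H4 neuroglioblastoma cells stably carrying SNCA 5'UTR luciferase fusion; 0% = DMSO wells and 100% = positive control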
# 697 NFkB inh = lowers PMA/ionomycin-induced NF-kB signal in 697 B cells. 697 B-cell NF-kB luciferase reporter, 16 h. inhibition, % at 4 µM. 0.33% of 330,000 active. AID 435022; in the data active means inhibition above about 35%
# Gli-Sufu block = Gli-Sufu pathway antagonism | Sufu-KO-LIGHT fibroblasts, Gli luciferase reporter luminescence | inhibition, % at 5 µM | 0.74% of 340,000 active;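 active means inhibition above about 55%, limit read from the data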;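 further: 0% = DMSO-treated cells and 100% = wells with medium but no cells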
# Jurkat NFkB inh = inhibitors of the PMA/ionomycin-induced NF-kB reporter in Jurkat cells; PMA/ionomycin-induced NF-kB luciferase reporter, luminescence; inhibition, % at 4 µM; AID 435003; 0.53% of 330,000 active; in the data active means inhibition above about 50%
# 697 NFkB conf = lowers PMA/ionomycin-induced NF-kB signal in 697 B cells. shares compounds with 697 NFkB inh. 697 B-cell NF-kB luciferase, 16 h. inhibition, % at 4 µM. 35% of 2,000 active. AID 449746; in the data active means inhibition mostly above about 28%, no sharp cut-off; inactive means mostly below about 22%
# Active calls of the source: *; i = inactive; u = inconclusive; x = no result shown. Hits are enriched below; roughly 4.1% of the tested compounds scored in any of these assays.
SMILES,Mdm2-MdmX inh,KLF5 inhibitor,aSyn 5UTR inh,697 NFkB inh,Gli-Sufu block,Jurkat NFkB inh,697 NFkB conf
COc1ccccc1NC(=O)CCSc1nnc(-c2ccncc2)o1,-1,-10,-25,10,3,2,x
CNC(=S)N/N=C/c1cn(CCOc2cccc(OC)c2)c2ccccc12,32,-7,-12,40*,10,-8,-11
O=C(CN1CCN(c2ccc(F)cc2)CC1)c1ccc(O)cc1O,12,-12,10,15,-10,-11,x
COc1ccc(-c2ccc(N(C)C)cc2)cc1[C@H]1[C@H]2C=CC[C@@H](C)[C@@H]2C(=O)N1Cc1ccccc1,25,x,10,51*,7,9,36*
N/C(=N\OC(=O)/C=C/c1ccccc1Cl)c1ccccn1,-38,54,40,-318,-62,-113,-276
COc1ccc(OCc2cc(C(=O)N[C@H]3CCCCNC3=O)no2)c(Cl)c1,1,-46,-56,-47,-14,-42,x
COc1ccc(-n2c(SCC(=O)Nc3sc4c(c3C#N)CCCC4)nnc2-c2ccccc2OC)cc1,45,-6,24,3,-2,-11,x
O=C(COC(=O)CN1C(=O)c2ccccc2C1=O)NC1CCCC1,-14,-1,8,27,7,2,x
Oc1c(N=Nc2ccc(F)cc2)ccc2ccccc12,-116,-103,-20,-243,-91,-141,x
CCOC(=O)C1CCN(C(=O)c2ccccc2NC(C)=O)CC1,-2,0,12,39*,7,11,8
Cc1ccc2cc(CN(c3ccccc3)S(=O)(=O)c3ccccc3)c(=O)[nH]c2c1,2,-21,-22,-51,11,-35,x
C[C@H](NC(=O)C1CCN(C(=O)[C@H](Cc2ccccc2)NC(=O)OC(C)(C)C)CC1)C(=O)O,27,-36,-7,2,6,-14,x
COc1ccc(Nc2nnc(-c3ccc(O)cc3)c3ccccc23)cc1C(N)=O,-2,5,10,39*,-6,-3,23
O=C(c1ccccc1NS(=O)(=O)c1cccc([N+](=O)[O-])c1)N1CCCC1,25,2,44,9,-3,-11,x
Cc1nnc2sc(SCc3ccc(Br)cc3)nn2c1=O,10,-28,-23,37*,-6,-5,13
Cc1cc(C(=O)CSc2nnnn2C)c(C)n1CCc1ccc(F)cc1,20,-23,-13,5,1,-12,x
CCN(CC)CCN1C(=O)C(O)=C(C(=O)c2cc3cccc(OC)c3o2)C1c1ccc(F)cc1 (stereo not given),1,-19,-12,-9,-5,8,x
O=C(Nc1ncccc1O)c1ccc(S(=O)(=O)Nc2ccccc2)cc1,47,x,i,-402,44,12,-359
N#Cc1c(NCCN)nc(NCc2ccccc2)c2c1CCN(Cc1ccccc1)C2,x,-15,x,x,17,x,x
COc1ccc(-c2[nH]ncc2/C=N/NC(=O)c2ccncc2)c(OC)c1,3,-22,-2,-22,-4,16,x
O=C(Nc1ccccc1O)c1ccc(NC(=O)C2CC2)cc1,18,-171,i,-299,-40,-38,-286
COc1ccc(C2NCCc3c2[nH]c2ccccc32)cc1CN1CCc2cc(OC)c(OC)cc2C1C (stereo not given),x,-23,20,x,-1,x,x
CC(=O)/C(C#N)=C1\NC(=O)C(Cc2ccccc2)S1 (stereo not given),46,10,-20,i,22,-3,i
CC(=C\c1ccccc1)/C=C1/SC(=O)N(CCCC(=O)Nc2ccc(C(=O)O)cc2)C1=O,25,10,25,75*,7,6,70*
Cc1c(CN2CCC(Oc3ccc(C(=O)N4CCCCC4)cc3)CC2)cnn1C,3,-13,4,12,7,18,x
SMILES,Mdm2-MdmX inh,KLF5 inhibitor,aSyn 5UTR inh,697 NFkB inh,Gli-Sufu block,Jurkat NFkB inh,697 NFkB conf
COc1cc2oc(-c3ccc(O)cc3)cc(=O)c2c(O)c1OC,48,x,-73,-5,-9,-15,x
Cc1ccc(F)cc1NC(=O)COC(=O)C1CCN(c2ccc(C(F)(F)F)cn2)CC1,-9,x,5,-1,-8,-11,x
Cc1ccc(-c2cc(C(=O)Nc3cc(C)on3)c3ccccc3n2)cc1,-11,-21,13,-11,-11,5,x
COc1ccc(/C(C)=N/NC(=O)CNC(=O)C(c2ccccc2)c2ccccc2)c(OC)c1,16,-14,14,10,-8,9,x
CN(C)C1=NCCN1CCc1ccc(F)cc1,8,x,x,-1,-3,-7,x
CCN(CC)CCCN=Cc1c(-c2ccccc2)[nH]n(-c2nc3ccccc3s2)c1=O,-1,-27,9,40*,4,7,42*
Cc1ccc(CNC(=O)C(=O)NCCCn2ccnc2)cc1,-15,-34,33,38*,10,13,2
COc1ccc(-c2[nH]nc3oc(=O)cc(C)c23)cc1,-10,-23,6,35*,4,4,7
COc1ccc(/C=C2\SC(=S)N(CCCC(=O)Nc3ccccc3C(=O)O)C2=O)cc1OC,11,-9,-2,8,1,23,x
Cc1c(NC(=O)/C=C/c2cn(-c3ccccc3)nc2-c2ccccc2)c(=O)n(-c2ccccc2)n1C,38,4,35,35*,-10,18,28*
O=C(O)c1ccc(CNC(=O)C23CC4CC(CC(C4)C2)C3)cc1,19,13,0,-6,0,-5,x
O=C(CCc1ccc(S(=O)(=O)N2CCOCC2)cc1)Nc1ccc(F)cc1[N+](=O)[O-],9,x,x,-12,3,-2,x
CC(=O)NNc1cc(C)nc(N)n1,14,-11,15,8,8,-6,x
CC1(c2nnc(-c3cccc(Cl)c3)o2)CC(c2cccc(Cl)c2)=NO1 (stereo not given),27,x,8,37*,-12,33,37*
Cc1cc(C)cc(NC(=O)Nc2ccc(NC(=O)c3ccccc3O)cc2)c1,11,14,-2,36*,9,14,37*
CC(C(=O)O/N=C(\N)c1ccccn1)c1ccc([N+](=O)[O-])cc1 (stereo not given),8,-11,-54,10,-5,-23,x
CCC1CCCCN1CCCNC(=O)c1ccc2nc(N3CCCCC3)sc2c1 (stereo not given),16,-112,-280,-298,-5,-93,-310
O=C(O)c1ccccc1N/N=C\c1ccnc2ccccc12,-31,-116,76*,-262,2,-61,-97
O=C(CSc1nc(=O)[nH]c2c1CCCC2)Nc1cc(C(F)(F)F)cc(C(F)(F)F)c1,-3,x,6,-20,19,31,x
COc1ccc(/C=C2\SC(=O)N(CCCC(=O)Nc3ccc(C(=O)O)cc3)C2=O)cc1OC,-2,-6,73*,62*,-2,14,71*
Nc1cc(Cl)nc(N/N=C/c2ccc([N+](=O)[O-])cc2)n1,-12,-44,14,41*,10,2,11
